# A selection: hits, their analogues and other compounds. The true share with any hit is near 3.5%.
# CHRM1 PAM – human CHRM1 positive allosteric modulation. P11229. CHO-K1 hM1, Fluo-8 calcium fluorescence, ACh EC20; 0% = ACh EC20, 100% = maximal ACh. activation, % at 3 µM. 360,000 compounds, 0.088% hits. AID 588819; in the data active means activation above about 19%, passing the limit was not always enough
# Target sequence (P11229 whole entry, looked up): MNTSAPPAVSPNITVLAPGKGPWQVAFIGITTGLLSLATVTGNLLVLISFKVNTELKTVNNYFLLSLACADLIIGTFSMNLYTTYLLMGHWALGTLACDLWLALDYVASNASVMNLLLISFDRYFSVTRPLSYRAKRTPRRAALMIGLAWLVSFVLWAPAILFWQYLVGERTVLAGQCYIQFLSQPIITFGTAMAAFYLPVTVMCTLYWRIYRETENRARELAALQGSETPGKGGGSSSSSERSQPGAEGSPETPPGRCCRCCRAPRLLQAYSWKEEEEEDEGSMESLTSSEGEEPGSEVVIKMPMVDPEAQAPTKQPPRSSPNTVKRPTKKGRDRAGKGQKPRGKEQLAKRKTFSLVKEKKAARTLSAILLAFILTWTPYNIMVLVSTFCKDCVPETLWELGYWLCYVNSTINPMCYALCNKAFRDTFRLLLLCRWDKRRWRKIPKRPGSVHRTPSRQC
# Myeloid diff MLP – compounds promoting myeloid differentiation | ER-HoxA9 myeloid progenitors, lysozyme-GFP differentiation, flow cytometry | calls only at 10 µM | 360,000 compounds, 1% hits | AID 624256;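 active means normalized GFP-positive differentiation at or above the plate's own cutoff, the solvent-only control mean plus 3 SD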;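 further: cells exposed to compound for four days before flow analysis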
# CHRM1 agonist – human M1 muscarinic receptor agonism. P11229. CHO-K1 hM1, Fluo-8 calcium fluorescence, agonist mode; 0% DMSO, 100% acetylcholine EC100. activation, % at 3 µM. 360,000 compounds, 0.33% hits;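 active means activation above the run's mean compound activation plus 3 SD, cut at about 16% in these data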;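 further: peak over basal fluorescence ratio within a 140 s kinetic read after compound addition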
# ATG4B inh – inhibitors of human ATG4B cysteine protease | inhibition, % at 8.33 µM | AID 504462 | Q9Y4P1 | 340,000 compounds, 0.51% hits | ATG4B cleavage of LC3-PLA2, NBD-HPC fluorescence, 1 h; in the data active means inhibition above about 40%
# SKN-1 inh – inhibitors of C. elegans SKN-1; 360,000 compounds, 0.49% hits; C. elegans VP596 Pgst-4::GFP/RFP ratio, acrylamide-induced, 24 h; inhibition, % at 21.8 µM; AID 624304;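 active means interference check ratio from 0.5 to 1.5 plus GFP to RFP signal ratio inhibition reaching or exceeding a fixed threshold, cut at about 30% in these data, passing the limit was not always enough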
# M1 antag – human CHRM1 antagonism | P11229 | CHO-K1 hM1, Fluo-8 calcium fluorescence, ACh EC80 antagonist | inhibition, % at 3 µM | 360,000 compounds, 1.3% hits;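 active means percent inhibition above its own plate's cutoff, namely the mean of that plate's compound wells plus 3 SD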;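 further: peak over basal fluorescence ratio during 140 s after agonist addition; 0% = ACh EC80 plus DMSO and 100% = DMSO alone without agonist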
# ATG4B conf – ATG4B (human) inhibition, single-dose confirmed. inhibition, % at 8.33 µM. shares compounds with ATG4B inh. 320 compounds, 92% hits. ATG4B protease fluorescent substrate cleavage assay; in the data active means inhibition above about 39%
# PLA2 counter – inhibits human PLA2, flagging false ATG4B inhibitors; purified PLA2, NBD-C6-HPC fluorescence, 45 min; shares compounds with ATG4B inh; inhibition, % at 8.33 µM; 1,600 compounds, 66% hits; in the data active means inhibition above about 50%
# Starred values were filed as active, the others as inactive; i = inactive; ? = inconclusive; nt = no result given.
SMILES,CHRM1 PAM,Myeloid diff MLP,CHRM1 agonist,ATG4B inh,SKN-1 inh,M1 antag,PLA2 counter,others
COC(=O)NNC(=O)C12CC3CC(CC(C3)C1)C2,11,i,1,-8,-2,-17,nt,
Cc1ccc(C)c(NC(=S)NNC(=O)c2csc3c2CCCC3)c1,9,i,-3,9,21,-10,nt,
COc1ccc2nc(N/C(N)=N/C(=S)Nc3ccccc3)nc(C)c2c1,-3,i,-9,36,9,13,nt,
CCOC(=O)C1CCCN(C(=O)c2ccc3c(=O)n(Cc4ccccc4OC)c(=S)[nH]c3c2)C1 (centres undefined),-6,i,12,51*,11,2,44,ATG4B conf=74*
Cc1cc(C(=O)Nc2cccc3c2O[C@H](CN(C)CC2CC2)[C@@H](C)CN([C@H](C)CO)C3=O)n(C)n1,7,i,5,-10,-14,-6,nt,
CCc1ccc2c(c1)C(c1ccncc1)=NNC(c1ccccc1)=N2,-1,i,-5,48*,9,4,59*,
CCCCc1ccc(S(=O)(=O)NC(=O)C2(C)CCN2C(=O)C/C=C/c2ccccc2)cc1 (centres undefined),-1,i,-2,nt,6,9,nt,
COCCCNC(=S)N1CCN(c2nc(C)nc3sc4c(c23)CCCC4)CC1,4,i,-7,47*,-5,-12,63*,
O=C(O)c1ccc2c(c1)CCCN2,9,i,-5,0,38*,-12,nt,
COc1cc(C(O)c2nc(-c3cccc4cccnc34)cs2)ccc1F (centres undefined),4,i,1,nt,-2,-22,nt,
CCOC(=O)c1c(NC(=O)CSc2nc3cccnc3n2C)sc(C(C)=O)c1C,1,i,-4,-7,12,-31,nt,
O=C(Nc1ccc2nc(-c3ccco3)c(-c3ccco3)nc2c1)NC1CC1,6,i,-2,55*,20,-18,60*,
Cc1cc(NC(=O)c2cc(C)on2)n(-c2ccccc2)n1,6,i,-8,-2,2,0,nt,
COc1ccc2nc(C)cc(Nc3ccc(C)cc3)c2c1,3,i,-8,6,26,-4,nt,
c1ccc(-c2noc(-c3ccc4c(c3)OCO4)n2)nc1,-3,nt,-3,12,11,2,nt,
NC(=O)C1Cc2ccccc2CN1C(=O)c1cccc(Oc2ccccc2)c1 (centres undefined),8,i,6,47*,-3,-7,94*,
CC(=O)c1ccccc1NC(=O)COc1ccc(N(C)S(=O)(=O)c2ccc(C)c(C)c2)cc1,14,i,5,85*,-11,-8,28,
O=C(Nc1cccc(Cl)c1N1CCCC1)c1ccc(Br)o1,7,i,-5,56*,2,-8,56*,
O=C(Nc1nncs1)C1CCCC1,16,i,5,-7,-11,-11,nt,
Clc1ccc(/C=N/Nc2nnc(-c3ncc[nH]3)c3ccccc23)cc1,-1,i,-3,79*,5,6,82*,
O=C(CN1C(=O)/C(=C/c2ccco2)SC1=S)Nc1ccc(O)c(C(=O)O)c1,-7,?,3,31,10,16,nt,
CC(Sc1nc2ccccc2c(=O)n1CCc1ccc(S(N)(=O)=O)cc1)C(=O)NC(N)=O (centres undefined),-1,i,-3,-1,-7,1,nt,
O=C(Nc1nc(-c2cccc([N+](=O)[O-])c2)cs1)c1cccc([N+](=O)[O-])c1C(=O)O,7,i,-7,79*,6,-1,82*,
CCOc1ccccc1NC(=O)COC(=O)C1CCC(=O)N1 (centres undefined),17,i,0,7,10,-23,nt,
CCOc1ccc(C(CC(=O)O)NC(=O)COc2ccccc2OC)cc1OC (centres undefined),-2,i,-4,-6,5,-1,nt,
COC(=O)c1sccc1S(=O)(=O)N1CCCC(N(C)CCc2ccccn2)C1 (centres undefined),8,i,-6,-2,23,-12,nt,
CCCCn1cnc2c(oc3ccccc32)c1=O,7,i,-8,-8,1,-7,nt,
